Rin1 Abl inh = inhibitors of human Rin1-Abl protein interaction. AID 588664. P00519+Q13671. TR-FRET Rin1/Abl binding, biochemical. hit rate 0.4% among 360,000. inhibition, % at 7.35 µM; in the data active = inhibition above about 5%, passing the limit was not always enough
CTSL1 counter = cathepsin L1 inhibition, PFM18AAP counter-screen; hit rate 0.49% among 300,000; inhibition, % at 5.96 µM; AID 1906; recombinant F. hepatica cathepsin L1, Z-Leu-Arg-MCA fluorescence;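 active = inhibition above the mean of all tested compounds plus 3 SD, set per screening campaign, cut at about 17% in these data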;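 also: 0% = plate median of test compound wells and 100% = 1 µM Z-Phe-Ala-diazomethylketone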
Calb FLC = affects C. albicans growth with fluconazole; growth inhibition, % (concentration not given with the values); hit rate 0.57% among 300,000; C. albicans CaCi-2 (fluconazole-resistant clinical isolate) + fluconazole, Alamar Blue growth, 48 h;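 active = growth inhibition above about 58% in most replicates, limit read from the data, passing the limit was not always enough; inconclusive = exactly half the replicates above a set limit; inactive = most replicates below a set limit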;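 also: all wells also contain fluconazole at 8 µg/ml as a sub-toxic cotreatment; 0% = median of DMSO wells and 100% = median of geldanamycin control wells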
M18AAP inhibitor = PfM18AAP enzyme inhibition | hit rate 1.2% among 290,000 | inhibition, % at 7.35 µM | recombinant PfM18AAP, H-Glu-NHMec fluorogenic cleavage;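 active = inhibition above the campaign mean inhibition over all tested compounds plus 3 SD, cut at about 28% in these data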;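 also: 0% = plate median of test compound wells and 100% = 2 mM ZnCl2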
* marks the source's active call; other numbers are inactive results; ? = inconclusive; . = not tested or not shown. An excerpt weighted towards active compounds, which were near 2.1% of everything screened.

SMILES	Rin1 Abl inh	CTSL1 counter	Calb FLC	M18AAP inhibitor
Cc1cccc(COCC(Cc2ccccc2)N2CCN(C(=O)c3ccc(Cl)c(Cl)c3)CCC2=O)c1 (centres undefined)	10	-5	6	-2
CC(=O)N1CCN(c2ccc(NCc3ccc4c(c3)OCO4)cc2)CC1	-5	2	1	13
O=c1[nH][nH]c(=O)c2nc(Nc3ccccc3)ncc12	5	.	.	.
CN1CCN(C2=C(Cl)C(=O)N(c3ccc(Cl)cc3)C2=O)CC1	5	20*	-6	1
CCCCCCCCCCC[C@@H](C[C@@H]1OC(=O)[C@H]1CCCCCC)OC(=O)[C@H](CC(C)C)NC=O	5	21*	.	2
CCOc1ccc(N2C(=O)c3cccnc3C2Nc2ccc(Cl)cc2)cc1 (centres undefined)	-1	-3	3	-1
O=C(NNc1ccc([N+](=O)[O-])cc1)C1CC2CCCC(C1)C2=O (centres undefined)	-4	8	-3	26
O=C(NC(=S)NNS(=O)(=O)c1ccccc1)c1cccnc1	1	0	-40	31*
CC(C)N1CCN(Cc2nc(-c3ccccc3)cs2)CC1CCO (centres undefined)	0	20*	0	-3
COc1cc(CC(=O)OCC(=O)NC2CC2)cc(OC)c1OC	-1	46*	36	-4
O=C1NCC(O)=C1C=NCCO	-3	-1	-4	-6
O=C1C(Cl)=C(N2CCCCCC2)C(=O)N1c1ccccc1	2	19*	4	-4
COc1ccc(Cc2nnc(SCC(=O)N3CCN(c4ccccc4)CC3)o2)cc1	-3	-7	9	-2
CCn1c(C)nc2cc(C(=O)NNC(=S)Nc3ccccc3OC)ccc21	.	6	2	3
NC(=S)N/N=C1/CCSc2ccc3ccccc3c21	-4	25*	10	18
COc1cccc(OCc2nc3ccccc3c(=O)n2N)c1	1	0	108*	4
Cc1sc(NC(=O)c2ccccc2)c(C(=O)c2ccccc2)c1C	1	0	2	32*
Cc1ccc(NC(=O)c2sc(N)nc2-c2ccccc2)cc1C	2	34*	-1	0
O=C(O)c1cc(-c2ccccc2)on1	1	-3	?	-1
O=C(/C=C/c1ccc(F)cc1)N1CCN(c2ccccn2)CC1	2	-2	87*	3
COc1ccccc1NS(=O)(=O)c1ccc(Cl)c(NC(=O)C(C)N2C(=O)c3ccccc3C2=O)c1 (centres undefined)	0	25*	10	7
O=C(Nc1ccccc1C(=O)NCCCN1CCOCC1)c1cccc([N+](=O)[O-])c1	1	18*	-3	0
Cc1nn(-c2ccccc2)c2c1CC(=O)Nc1ccccc1-2	-1	.	.	.
C/C(CC1CC(COCC(C)C)OC1=O)=N\NC(N)=S (centres undefined)	-1	9	5	17
Cc1ccc(NC(=O)NC2CCCCC2)c(C)c1	-5	-1	-12	-12
SMILES	Rin1 Abl inh	CTSL1 counter	Calb FLC	M18AAP inhibitor
O=C(NNC(=O)C12CC3CC(CC(C3)C1)C2)c1ccccn1	0	-5	1	14
Cc1ccc(NC(=O)NNS(=O)(=O)c2ccc(Br)cc2)cc1	-3	0	-5	-4
CCCCNC(=O)CNC(=S)N(Cc1ccccc1F)C1CCCCC1	2	0	11	-3
Oc1cccc(Nc2ncnc3c2oc2ccccc23)c1	-1	3	91*	-3
CC(C)CCOC(=O)C1C(c2ccccc2)C(C(=O)O)C1c1ccccc1 (centres undefined)	-5	3	93*	6
O=c1[nH][nH]c2c(N=Cc3ccccc3O)ccc(F)c12	17*	.	.	18
CN(C)CCCNC(=O)c1cc(C(=O)c2ccccc2)c[nH]1	0	1	9	-12
COc1cccc(C(=O)Oc2c(CN3CCOCC3)cc(Cl)c3cccnc23)c1	-1	2	104*	6
CCOC(=O)C1CCN(C(=O)c2ccc3c(=O)n4nc(Nc5cc(C)ccc5C)sc4nc3c2)CC1	-2	6	88*	4
O=C(COc1ccccc1)Nc1cccc(-c2nc3cc4ccccc4cc3[nH]2)c1	-2	1	109*	4
CN(C)C(CNC(=O)CCNC(=O)c1ccc(Cl)cc1)c1ccco1 (centres undefined)	3	-2	-2	.
CN(C)c1nc(C#N)nc(N2CCOCC2)n1	0	53*	14	-14
COCC(=O)Nc1c(C(=O)Nc2ccc3c(c2)OCO3)oc2ccccc12	3	1	18	-8
O=c1[nH]cn[nH]1	0	19*	-7	2
NC1=NC[C@H](Cc2ccccc2)N1CCCCC1CCCCC1	1	-1	105*	.
CC(C)(C)OC(=O)N1CCC[C@H]1c1nnc(SCc2ccccc2F)o1	0	1	-7	-7
Cc1cccc(-n2c(O)c(C=NC3CCS(=O)(=O)C3)c3ccccc3c2=O)c1C (centres undefined)	-1	5	4	-13
CCOc1ccc(N(CC(=O)N2CCN(c3ccc(F)cc3)CC2)S(=O)(=O)c2c(C)noc2C)cc1	-4	7	14	3
COC(=O)c1c(C(=O)OC)c(-c2ccc(Cl)c(Cl)c2)n2c1CCC2	0	5	111*	-10
CCCc1nnc(NC(=S)Nc2ccccc2)s1	-6	-5	77*	-3
O=C(Nc1nnc(-c2ccco2)o1)c1ccc(Cl)cc1	-1	-1	102*	-4
COc1ccc(Cn2c(O)c(/C=N/NC(=O)c3cccnc3)c3ccccc3c2=O)cc1	-1	.	103*	10
CCCC(=O)NC(c1cccc([N+](=O)[O-])c1)c1ccc2cccnc2c1O (centres undefined)	0	.	.	.
COc1cc2ccccc2cc1C(=O)NNC(=O)c1ccccc1O	-5	-1	95*	5
O=C1NCCCC2c3cc(O)c4ccccc4c3OC12N1CCCCC1 (centres undefined)	.	29*	.	10
SMILES	Rin1 Abl inh	CTSL1 counter	Calb FLC	M18AAP inhibitor
CN(Cc1c(C(=O)N/N=C/c2ccc(O)cc2)nnn1-c1nonc1N)c1ccccc1	1	13	-8	9
CCc1ccc([C@@H]2CC=C(C(=O)O)[C@H](c3ccccc3F)N2S(=O)(=O)c2ccc(C)cc2)cc1	-1	-4	.	.
Cc1c(NC(=O)c2cc(-c3cccs3)on2)c(=O)n(-c2ccccc2)n1C	-3	6	0	0
CC(=O)Nc1cccc(-c2ccnc3c2CC(C)(C(=O)NCC2CC2)O3)c1 (centres undefined)	2	.	.	.
Nc1ccc(C(=O)N2CCN(S(=O)(=O)c3ccc(Br)cc3)CC2)cc1[N+](=O)[O-]	-2	0	-12	.
COc1ccccc1CNC(=O)COC(=O)COc1ccccc1Cc1ccccc1	5	17*	3	.
Cc1c(CCOC(=O)C23CC4(C)CC(C)(CC(C)(C4)C2)C3)sc[n+]1CC(=O)c1ccccc1	3	-1	113*	3
O=C1CC(=O)c2c1cccc2[N+](=O)[O-]	.	.	.	34*
CC(=O)c1cc2c(cc1NC(=O)c1ccco1)OCCO2	2	38*	2	2
N/C(=N\OS(=O)(=O)c1ccccc1)c1ccncc1	0	33*	6	4
O=[N+]([O-])c1ccccc1/C=C/C=N/Nc1nc(N2CCCCC2)nc(N2CCCCC2)n1	0	2	-7	-8

Assay outcomes (PubChem BioAssay)
